# Values joined by “and” are separate entries in the source; they are usually repeats but may differ in a detail not shown here. Identical values can stand only once. Records with an inconclusive call do not appear. A call without a number means that no potency is given here. A structure can be active in one record and inactive in another. Active and inactive are the calls of the source. Unless noted, calls come from the whole dose curve; as a rule, active = well fitted curve in the direction sought with a large enough effect in the repeat runs; inconclusive = weak or mixed curves; inactive = no such curve, though single readings can be large; an effect the other way counts as inactive or inconclusive.
# Legend:
# [1] = qHTS assay to identify aromatase inhibitors - cell viability counter screen (AID 743084);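 note: cells stimulated with testosterone during compound exposure; nearly all actives have a fitted effect of over 55% in size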
# [2] = qHTS assay to identify small molecule that activate the aryl hydrocarbon receptor (AhR) signaling pathway - cell viability counter screen (AID 743086); note: nearly all actives have a fitted effect of over 45% in size
# Outline: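 HepG2-AhR-luc (HG2L7.5c1) cells, 4000/well, were preincubated 5 h at 37C, exposed to compound in qHTS format for 24 hr at 37C, then given CellTiter-Fluor for 30 min; viability was read as fluorescence in the reporter wells.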
# [3] = target: Peroxisome proliferator-activated receptor gamma (Homo sapiens) (UniProt P37231); assay: qHTS assay to identify small molecule agonists of the peroxisome proliferator-activated receptor gamma (PPARg) signaling pathway (AID 743094; active = well fitted activation curve with a large enough effect in the signal ratio in the repeat runs, not every such curve was filed as active; the % refers to the signal ratio)
# Chain of Peroxisome proliferator-activated receptor gamma (Homo sapiens) (P37231 whole entry, looked up): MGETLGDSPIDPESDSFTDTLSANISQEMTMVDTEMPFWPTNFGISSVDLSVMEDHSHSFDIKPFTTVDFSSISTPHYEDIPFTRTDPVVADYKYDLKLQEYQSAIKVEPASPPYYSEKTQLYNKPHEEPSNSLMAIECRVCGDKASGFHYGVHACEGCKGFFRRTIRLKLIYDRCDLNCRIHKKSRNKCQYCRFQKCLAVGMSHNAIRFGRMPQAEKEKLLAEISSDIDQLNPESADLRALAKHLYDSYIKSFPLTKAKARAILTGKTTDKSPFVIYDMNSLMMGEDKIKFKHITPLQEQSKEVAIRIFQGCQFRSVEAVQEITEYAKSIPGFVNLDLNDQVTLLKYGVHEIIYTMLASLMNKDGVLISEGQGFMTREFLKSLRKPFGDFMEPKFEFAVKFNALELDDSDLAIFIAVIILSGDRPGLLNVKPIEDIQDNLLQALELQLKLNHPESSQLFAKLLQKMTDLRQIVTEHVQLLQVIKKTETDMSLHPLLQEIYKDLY
# Outline: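 Stably transfected HEK293H cells (GeneBLAzer PPARg UAS-bla) were incubated with test substances for 17 h at 37C after a 5 h pre-incubation; beta-lactamase activity was then detected by FRET substrate fluorescence.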
# [4] = target: Peroxisome proliferator-activated receptor gamma (Homo sapiens) (UniProt P37231); assay: qHTS assay to identify small molecule antagonists of the peroxisome proliferator-activated receptor gamma (PPARg) signaling pathway (AID 743191; calls by dose curve; note: nearly all actives have a fitted effect of over 30% in size)
# Outline: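 GeneBLAzer PPARg UAS-bla HEK293H cells carrying a UAS-driven beta-lactamase reporter were plated at 3000 cells/well, preincubated 5 h at 37C, then given compound for 17 h at 37C; LiveBLAzer B/G FRET substrate was read after 1 h at room temperature.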
# [5] = qHTS assay to identify small molecule antagonists of the peroxisome proliferator-activated receptor gamma (PPARg) signaling pathway - cell viability counter screen (AID 743194); note: nearly all actives have a fitted effect of over 55% in size
# Outline: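 PPARg-UAS-bla HEK293H cells were plated, rested 5 h at 37 C, then treated with compounds plus rosiglitazone (50 nM final) for 17 h at 37 C; viability was then read by CellTiter-Glo luminescence after 30 min at room temperature.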
# [6] = qHTS assay for small molecule agonists of the antioxidant response element (ARE) signaling pathway (AID 743202; active = well fitted activation curve with a large enough effect in the signal ratio in the repeat runs, not every such curve was filed as active; the % refers to the signal ratio)
# Outline: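 Read-out: LiveBLAzer B/G FRET substrate fluorescence after 2 h at room temperature, following 16 h compound treatment at 37 C of HepG2 cells carrying an ARE-driven beta-lactamase reporter.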
# [7] = qHTS assay for small molecule agonists of the antioxidant response element (ARE) signaling pathway - cell viability counter screen (AID 743203; calls by dose curve; note: nearly all actives have a fitted effect of over 55% in size)
# Outline: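 Cells (ARE-bla HepG2, 2,000/well) receive DMSO-dissolved compounds after a 5 hrs rest. Plates incubate 16 hrs at 37C/5% CO2. CellTiter-Glo luminescence is then recorded after 30 min at room temperature.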
# [8] = qHTS assay for small molecule activators of the heat shock response signaling pathway - cell viability counter screen (AID 743209); note: nearly all actives have a fitted effect of over 50% in size
# Outline: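 Quantitative HTS format, Tox21 10K library. HeLa cells carrying an HSE-driven beta-lactamase reporter were treated 5 h at 37 C, then assessed for viability by CellTiter-Glo luminescence.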
# [9] = qHTS assay for small molecule activators of the heat shock response signaling pathway (AID 743210; active = well fitted activation curve with a large enough effect in the signal ratio in the repeat runs, with a control signal flat, not every such curve was filed as active; the % refers to the signal ratio; for activation: series mostly up to about 63 µM)
# Outline: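 HSE-bla HeLa cells (beta-lactamase reporter under heat shock response elements) were exposed to compounds for 5 h at 37 C, then loaded with LiveBLAzer B/G FRET substrate for 2.5 h at room temperature before fluorescence reading.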
# [10] = target: Aryl hydrocarbon receptor (Homo sapiens) (UniProt P35869); assay: qHTS assay to identify small molecule that activate the aryl hydrocarbon receptor (AhR) signaling pathway (AID 743085); note: nearly all actives have a fitted effect of over 15% in size;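 for activation: HG2L7.5c1 human HepG2 liver cells with stably integrated DRE-driven firefly reporter; series mostly up to about 70 µM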
# Chain of Aryl hydrocarbon receptor (Homo sapiens) (P35869 whole entry, looked up): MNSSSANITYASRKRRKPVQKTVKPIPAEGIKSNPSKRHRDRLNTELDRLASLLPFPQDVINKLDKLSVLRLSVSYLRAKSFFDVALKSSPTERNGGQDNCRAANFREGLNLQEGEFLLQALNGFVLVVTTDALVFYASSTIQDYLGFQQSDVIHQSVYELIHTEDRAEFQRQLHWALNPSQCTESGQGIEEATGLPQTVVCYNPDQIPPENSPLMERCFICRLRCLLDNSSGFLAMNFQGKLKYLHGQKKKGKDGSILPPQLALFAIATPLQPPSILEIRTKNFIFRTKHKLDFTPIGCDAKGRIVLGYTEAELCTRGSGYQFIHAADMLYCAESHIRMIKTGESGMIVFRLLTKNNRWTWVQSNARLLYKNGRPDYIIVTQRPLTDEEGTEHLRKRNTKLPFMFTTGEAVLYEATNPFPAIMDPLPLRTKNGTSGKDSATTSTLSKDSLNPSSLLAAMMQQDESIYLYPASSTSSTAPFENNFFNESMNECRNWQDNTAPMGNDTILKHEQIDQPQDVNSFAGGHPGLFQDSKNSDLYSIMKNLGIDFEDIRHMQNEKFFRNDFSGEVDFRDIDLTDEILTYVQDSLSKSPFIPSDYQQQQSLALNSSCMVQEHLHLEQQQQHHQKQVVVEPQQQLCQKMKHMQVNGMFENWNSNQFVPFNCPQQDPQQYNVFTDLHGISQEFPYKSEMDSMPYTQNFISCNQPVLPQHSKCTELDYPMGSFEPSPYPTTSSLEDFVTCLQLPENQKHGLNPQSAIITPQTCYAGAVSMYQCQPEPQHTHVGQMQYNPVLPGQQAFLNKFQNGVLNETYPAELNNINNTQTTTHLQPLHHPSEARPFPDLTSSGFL
# Outline: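 Measured in HG2L7.5c1 cells: CellTiter-Fluor signal (30 min incubation, 37C) for viability, then luciferase luminescence (30 min, room temperature). Compound contact time was 24 h at 37C, following a 5 h pre-incubation.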
# Potency is the fitted concentration of half-maximal effect.
SMILES,Potency [1],Potency [2],Potency [3],Potency [4],Potency [5],Potency [6],Potency [7],Potency [8],Potency [9],Potency [10]
CCCCCCCCCCCCCCCCCl,inactive,inactive,inactive,inactive,inactive,inactive,inactive,inactive,inactive,–
CC[C@H]1CN2CCc3cc(OC)c(OC)cc3[C@@H]2C[C@@H]1C[C@H]1NCCc2cc(OC)c(OC)cc21,9.72 µM (active),–,–,–,–,–,24.4 µM (active),2.46 µM (active) and 10.6 µM (active),inactive,inactive
CCCOC(=O)c1cc(O)c(O)c(O)c1,–,inactive,inactive,–,inactive,15.3 µM (active),inactive,inactive,inactive,4.22 µM (active) and inactive
NC(N)=Nc1nc(CSCC/C(N)=N/S(N)(=O)=O)cs1,inactive,inactive,inactive,inactive,inactive,inactive,inactive,inactive,inactive,–
CC(C)CCOC(=O)c1ccc(N(C)C)cc1,inactive,inactive,inactive,–,inactive,inactive,inactive,inactive,inactive,–
C/C=C/c1ccc(OCC)c(O)c1,inactive,inactive,inactive,inactive,–,inactive,inactive,inactive,inactive,–
Oc1c(Cl)cc(Cl)cc1Sc1cc(Cl)cc(Cl)c1O,–,inactive,–,–,–,–,–,43.8 µM (active) and 49 µM (active) and inactive,inactive,inactive
O=Nc1ccc(Nc2ccccc2)cc1,27.4 µM (active),inactive,15.5 µM (active),–,19.6 µM (active) and 43.6 µM (active),3.06 µM (active),inactive,34.7 µM (active),–,–
CNC1(C)C2CCC(C2)C1(C)C (centres undefined),inactive,inactive,inactive,inactive,inactive,inactive,inactive,inactive,inactive,–
O=Cc1ccc(Cl)cc1,inactive,inactive,inactive,inactive,inactive,inactive,inactive,inactive,inactive,–
O=C(O)Cn1cnnn1,–,–,–,inactive,inactive,inactive,inactive,inactive,inactive,–
O=C1OC2(c3ccc(O)cc3Oc3cc(O)ccc32)c2ccccc21,–,–,–,–,inactive,–,inactive,inactive,–,inactive
CCCCOCCOC(=O)c1ccccc1C(=O)OCCOCCCC,inactive,inactive,inactive,inactive,inactive,inactive,inactive,inactive,–,–
Cc1cccc2n[nH]nc12,–,inactive,–,–,inactive,inactive,inactive,inactive,inactive,–
c1cc(C(c2ccc(OCC3CO3)cc2)C(c2ccc(OCC3CO3)cc2)c2ccc(OCC3CO3)cc2)ccc1OCC1CO1 (centres undefined),inactive,inactive,–,–,inactive,–,inactive,inactive,–,–
COc1nc(C)nc(Cl)c1NC1=NCCN1,inactive,inactive,inactive,inactive,inactive,inactive,inactive,–,inactive,–
Nc1nc2ccccc2[nH]1,inactive,inactive,inactive,inactive,inactive,inactive,inactive,inactive,inactive,–
Nc1ccc2cc3ccccc3cc2c1,–,–,–,–,inactive,–,inactive,inactive,–,62.2 µM (active) and 8.63 µM (active)
COc1ccc(CCN(C)CCCC(C#N)(c2ccc(OC)c(OC)c2)C(C)C)cc1OC (centres undefined),27.3 µM (active),–,–,–,inactive,–,–,inactive,–,–
CCCC(=O)c1ccccc1,inactive,–,inactive,–,inactive,inactive,inactive,inactive,inactive,inactive
Nc1cc(Cl)c(-c2cc(Cl)c(N)cc2Cl)cc1Cl,48.5 µM (active),inactive,–,–,48.9 µM (active) and 17.4 µM (active),–,61.1 µM (active) and 21.7 µM (active),24.5 µM (active),–,–
C#CC(C)(CC)OC(=O)c1ccccc1C(=O)O (centres undefined),–,–,–,inactive,inactive,inactive,inactive,inactive,inactive,–
CC(C)(C)c1ccccc1,–,–,–,–,–,inactive,inactive,inactive,inactive,–
O=C1Nc2ccccc2C1(c1ccc(O)cc1)c1ccc(O)cc1,–,–,–,–,inactive,–,inactive,inactive,inactive,inactive
CC[C@]1(O)C[C@@H]2CN(CCc3c([nH]c4ccccc34)[C@@](C(=O)OC)(c3cc4c(cc3OC)N(C)[C@H]3[C@@](O)(C(=O)OC)[C@H](OC(C)=O)[C@]5(CC)C=CCN6CC[C@]43[C@@H]65)C2)C1,–,16.8 µM (active) and 15 µM (active),–,–,inactive,–,inactive,–,inactive,inactive
OCCOCCN1CCN(C(c2ccccc2)c2ccc(Cl)cc2)CC1 (centres undefined),inactive,–,inactive,–,inactive,inactive,inactive,inactive,–,–
CCN(CC)c1ccc2c(C)cc(=O)oc2c1,–,–,–,–,inactive,–,inactive,inactive,31.1 µM (active),–
Nc1ccc(O)cc1,54.5 µM (active) and 31.8 µM (active),54.5 µM (active) and 50.4 µM (active),inactive,inactive,inactive,29.8 µM (active),12.7 µM (active) and inactive,25.5 µM (active) and inactive,inactive,–
C=CC(=O)OCCCCCCOC(=O)C=C,–,inactive,–,–,inactive,10.9 µM (active),inactive,17.4 µM (active),–,inactive
CN(C)c1ccc2nc3ccc(=[N+](C)C)cc-3sc2c1,23.7 µM (active) and 13.1 µM (active),9.44 µM (active) and 16.6 µM (active) and 27.3 µM (active),inactive,43.6 µM (active) and inactive,inactive,–,11.7 µM (active) and 9.69 µM (active) and 11.9 µM (active),inactive and 54.9 µM (active),–,–
